In assay [1] the test system is XIP peptide (Xip251-270) binding. In words: XIP fragment 251-270 binding compounds – biochemical, small-molecule microarray, fluorescence 635/667 nm, 0.1 µg/mL protein, primary screen (AID 1182). The following applies: fluorescent protein binding, 635 nm, higher = more signal, called active from +8 up or from −8 down.
The next assay deals with XIP peptide (Xip251-270). In words: compounds binding XIP fragment 251-270 – biochemical, small-molecule microarray, fluorescence 635/667 nm, 0.5 µg/mL protein, primary screen (AID 1183). As to conditions: fluorescence 635 nm, higher = more signal.
Assay [2] in a line: blood-stage malaria parasite viability loss – strain 3D7, DAPI fluorescence, 100 nL, primary screen (AID 1184).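 Also: parasites grown inside human red blood cells in medium with human serum.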 As to conditions: P. falciparum 3D7 growth, 3 d, higher = more signal.
In assay [3] the target is Homeobox protein Hox-A13 (Mus musculus) (UniProt Q62424). Description: disruptors of Hoxa13 oligonucleotide interaction – biochemical, fluorescence polarization, labeled oligonucleotide, primary screen (AID 1185). As to conditions: Hoxa13:DNA binding, 15 min, higher = more signal, called active from +8 up or from −8 down. On the technique in general: In fluorescence polarisation assays a small probe gives low polarisation when free and higher when bound to something large.

A short description of assay [4]: blockers of DNA damage checkpoint Chk1 activation – imaging, HeLa, hydroxyurea, phospho-Chk1 antibody, percent positive cells, primary screen (AID 1186). As to conditions: hydroxyurea-induced phospho-Chk1 immunofluorescence imaging, higher = more signal.
A short description of assay [5]: blockers of DNA damage checkpoint Chk1 activation – imaging, HeLa, hydroxyurea, phospho-Chk1 nuclear intensity, primary screen (AID 1187). The following applies: hydroxyurea-induced phospho-Chk1 immunofluorescence imaging, higher = more signal.
Assay [6] in a line: IGROV1 cell killing – plate reader, dry powder samples, PAX8 inhibitor project, dose response (AID 743043).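 Also: more negative means fewer viable cells or more cytotoxicity.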 As to conditions: IGROV1 ovarian cancer cell cytotoxicity; series mostly up to 50 µM.
A short description of assay [7]: toxicity toward immortalized ovarian surface epithelium – cell-based, plate reader, dry powder samples, cytotoxicity control for PAX8 inhibitor project, dose response (AID 743045).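 Also: 0% = neutral control median and -100% = positive control median; more negative values mean more cell killing.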 As to conditions: IOSE-T80 ovarian epithelial cells; series mostly up to 50 µM.

For some assays here: Results with a measured potency or affinity are listed apart. Records with an inconclusive call do not appear. Active and inactive are the calls of the source. Unless noted, no rule for the calls is given here.

Chain of Homeobox protein Hox-A13 (Mus musculus) (Q62424 whole entry, looked up): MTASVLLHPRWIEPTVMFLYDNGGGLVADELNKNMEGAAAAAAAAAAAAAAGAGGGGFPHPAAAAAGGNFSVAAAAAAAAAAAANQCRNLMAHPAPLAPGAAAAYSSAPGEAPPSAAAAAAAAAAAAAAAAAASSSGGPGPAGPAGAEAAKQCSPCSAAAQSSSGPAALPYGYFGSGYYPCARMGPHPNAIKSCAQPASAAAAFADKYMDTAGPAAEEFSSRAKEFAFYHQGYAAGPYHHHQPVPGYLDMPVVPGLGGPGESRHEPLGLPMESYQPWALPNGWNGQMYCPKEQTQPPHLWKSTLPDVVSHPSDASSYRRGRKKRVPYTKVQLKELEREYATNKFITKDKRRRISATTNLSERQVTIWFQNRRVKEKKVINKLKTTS

Turning to `COc1ccc([Si](C)(C)[C@@H]2[C@@H](CCO)O[C@]3(C(=O)N(Cc4ccc(NC(=O)[C@H](C)O)cc4)c4ccccc43)[C@H]2C)cc1`, the figures for the composite z-score (in assay [1]; with XIP peptide (Xip251-270)) were 0.894 (inactive) and 0.752, respectively. Further, the z-score in assay [2] is -2.79; in assay [3], -4.05 (inactive); in assay [4] it was -1.42 (inactive); in assay [5], -1.27 (inactive).
Turning to `COCCCNC(=O)[C@@]1(c2ccc([N+](=O)[O-])cc2)CC(=O)N(C2CCCCC2)[C@@H]1c1ccc(CO)cc1`, the composite z-score is 0.516 (inactive) in assay [1] and -0.0219 in the assay with XIP peptide (Xip251-270). In addition, the z-score in assay [2] is -0.214; in assay [3], -2.99 (inactive); in assay [4], 0.029 (inactive); in assay [5] it was -0.269 (inactive).
In the case of `O=C(N1CCCCC1)[C@@]1(CCS(=O)(=O)c2ccccc2)N=C(c2ccc(OCCCO)cc2)O[C@H]1c1ccccc1`, the figures for the composite z-score (in assay [1]; with XIP peptide (Xip251-270)) were -0.43 (inactive) and 0.23, respectively. Besides, the z-score in assay [2] was -2.24; in assay [3] it was -3.65 (inactive); in assay [4], -0.61 (inactive); in assay [5], -0.262 (inactive). The call in assay [6] and in assay [7] was inactive.
Take `C=CC[C@]1(C(=O)OC)N=C(c2ccc(OCCCO)cc2)O[C@H]1c1ccccc1CN=[N+]=[N-]`: the composite z-score in assay [1] is -0.127 (inactive); in the assay on XIP peptide (Xip251-270), -0.239. Further, the z-score was -2.35 in assay [2], -1.99 (inactive) in assay [3], -0.0854 (inactive) in assay [4] and 0.137 (inactive) in assay [5].
In the case of `C[C@@H]1NC(=O)[C@H](Cc2ccccc2)NC(=O)[C@@]23C(=O)N[C@@H](Cc4ccccc4)C2[C@H](C)[C@@]2(C)O[C@H]2C3/C=C/C/C=C\CNC1=O` (stereo partly specified), the values for the composite z-score (in assay [1]; in the assay on XIP peptide (Xip251-270)) were -0.138 (inactive) and 0, respectively. For the same molecule, the z-score in assay [2] was -0.5; in assay [3], -6.67 (inactive); in assay [4], 0.4 (inactive); in assay [5] it was 0.374 (inactive).
Turning to `Cc1ccc(S[C@]2(C(=O)NCCN3CCOCC3)CC(=O)N(C3Cc4ccccc4C3)[C@@H]2c2ccc(CO)cc2I)cc1`, the composite z-score in assay [1] is 0.669 (inactive); with XIP peptide (Xip251-270), 0.771. Further, the z-score in assay [2] was -0.861; in assay [3], -2.43 (inactive); in assay [4], 0.18 (inactive); in assay [5], 0.764 (inactive).
Take `CC(C)NC(=O)[C@@]1(Cc2ccccc2I)c2ccccc2C(=O)N(C2CCCCC2)[C@H]1c1ccc(CO)cc1`: the values for the composite z-score (in assay [1]; in the assay with XIP peptide (Xip251-270)) were 1.02 (inactive) and 0.84, respectively. Besides, the z-score in assay [2] was -1.89; in assay [3] it was -4.58 (inactive); in assay [4], 0.551 (inactive); in assay [5], 0.615 (inactive).
In the case of `O=C/C=C/c1ccc(/C=C/c2ccccc2)cc1`, the composite z-score was -0.837 (inactive) in assay [1] and -0.443 in the assay with XIP peptide (Xip251-270). Further, the z-score in assay [2] is 3.9; in assay [3], 0.0626 (inactive); in assay [4] it was 0.144 (inactive); in assay [5], 0.848 (inactive).
On to `C=C(COC)C(=O)CC[C@H](OC(=O)c1ccccc1-c1ccccc1C(=O)O)c1cccc(OCCO)c1`, for which the composite z-score in assay [1] was 0.437 (inactive); in the assay on XIP peptide (Xip251-270), 0.569. The z-score is -0.034 in assay [2], -4.76 (inactive) in assay [3], 0.369 (inactive) in assay [4] and 0.258 (inactive) in assay [5].
`O=C1OCC=C[C@H]2OC34C=CCN(Cc5ccccc5)C(=O)[C@H]3N(CCCCCO)C(=O)[C@@H]4[C@@H]12` (stereo partly specified): the composite z-score in assay [1] is 0.211 (inactive); in the assay on XIP peptide (Xip251-270) it was -0.85. Besides, the z-score in assay [2] was -1.99; in assay [3] it was -3.21 (inactive); in assay [4], 0.729 (inactive); in assay [5] it was 0.0912 (inactive).
For the molecule `C=C(CCCC)/C(=C/C[C@@H](OC(=O)c1ccncc1)c1cccc(OCCO)c1)c1cc(C(=O)OC)ccc1OC`, the figures for the composite z-score (in assay [1]; in the assay with XIP peptide (Xip251-270)) were 1.33 (inactive) and 0.74, respectively. For the same molecule, the z-score is -3.09 in assay [2], -3.11 (inactive) in assay [3], 0.0994 (inactive) in assay [4] and 0.74 (inactive) in assay [5].
Regarding `CCCNC(=O)[C@@H]1c2ccccc2C(=O)N(Cc2cc(F)cc(C(F)(F)F)c2)[C@H]1c1ccc(CO)cc1`, the composite z-score was 0.395 (inactive) in assay [1] and 0.801 in the assay on XIP peptide (Xip251-270). Further, the z-score was -0.43 in assay [2], -2.12 (inactive) in assay [3], -0.438 (inactive) in assay [4] and -0.142 (inactive) in assay [5].
As to `CN1C(=O)C2C=CC(C(O)C3CC=CCC3)N(Nc3ccccc3)C2C1=O` (stereo unspecified), the composite z-score is 0.769 (inactive) in assay [1] and 0.795 in the assay with XIP peptide (Xip251-270). Moreover, the z-score in assay [2] was 0.235; in assay [3] it was -3.96 (inactive); in assay [4] it was 0.202 (inactive); in assay [5], 0.25 (inactive).
For the molecule `Cc1ccc(S[C@]2(C(=O)NCCCN(C)C)CC(=O)N(Cc3ccccc3)[C@@H]2c2ccc(CO)cc2I)cc1`, the figures for the composite z-score (in assay [1]; in the assay with XIP peptide (Xip251-270)) were 0.066 (inactive) and 0.119, respectively. The z-score in assay [2] was 0.0943; in assay [3], -2.06 (inactive); in assay [4], 0.379 (inactive); in assay [5] it was 0.637 (inactive).

The record behind these values is PubChem BioAssay.
